# Inconclusive results are not listed. Where a call stands in place of a potency, no number is given. Active and inactive are the calls of the source. Unless noted, the call rests on the fitted dose curve; in most records, active means well fitted curve in the direction sought with a large enough effect in the repeat runs; inconclusive means weak or mixed curves; inactive means no such curve, though single readings can be large; an effect the other way counts as inactive or inconclusive.
# Key:
# [1] = qHTS assay to identify small molecule antagonists of the estrogen related receptor (ERR) signaling pathway - cell viability counter screen (AID 1224818); further: potency means the concentration at half of the fitted maximal effect
# Outline: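 Compounds dissolved in DMSO were applied to ERR cells seeded at 2,000 per well 6 h earlier. Cell viability followed 17.5 h later via 30-min CellTiter-Fluor fluorescence.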
# [2] = qHTS assay to identify small molecule antagonists of the estrogen related receptor (ERR) signaling pathway (AID 1224819; further: nearly all actives have a fitted effect of over 50% in size; further: potency means the concentration at half of the fitted maximal effect)
# Outline: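 Compounds dissolved in DMSO were pin-transferred onto ERR cells that had been plated 6 h earlier, and cells were then incubated 18 h at 37 C; signal was luciferase luminescence via One-Glo.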
# [3] = qHTS assay to identify small molecule agonists of the estrogen related receptor (ERR) signaling pathway (AID 1224820); further: potency means the concentration at half of the fitted maximal effect
# Outline: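 Luminescence readout (One-Glo, 30 min RT) from NTP-supplied ERR cell line exposed to compounds for 18 h at 37 C. Cells seeded 2,000 per well and pre-incubated 6 h before pin-tool compound transfer.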
# [4] = tested on: estrogen-related receptor alpha (ERRalpha) with PGC-1alpha coactivator, human; experiment: qHTS assay to identify small molecule antagonists of the estrogen related receptor signaling pathway with the pleiotropic PPARgamma coactivator (PGC) (AID 1224821; calls by dose curve;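 further: series mostly up to about 46 µM; lower luminescence signal means antagonism of PGC/ERR signalling; nearly all actives have a fitted effect of over 50% in size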)
# Outline: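 PGC/ERR reporter cells; 6 h pre-incubation 37 C/5% CO2; pin-tool compound in DMSO, 18 h 37 C; One-Glo added, 30 min RT; luminescence read. qHTS antagonist mode.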
# [5] = qHTS assay to identify small molecule antagonists of the estrogen related receptor signaling pathway with the pleiotropic PPARgamma coactivator (PGC) cell viability counter screen (AID 1224822; further: potency means the concentration at half of the fitted maximal effect)
# Outline: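 Counter screen for cell viability: PGC/ERR cells, 6 h pre-incubation after plating, 17.5 h compound exposure at 37 C, fluorescence from CellTiter-Fluor after 30 min.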
# [6] = qHTS assay to identify small molecule agonists of the estrogen related receptor signaling pathway with the pleiotropic PPARgamma coactivator (PGC) (AID 1224823); further: potency means the concentration at half of the fitted maximal effect
# Outline: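 Luminescence readout (One-Glo, 30 min RT) from PGC/ERR cell line treated 18 h at 37 C with pin-tool-delivered DMSO compound solutions; cells plated 6 h before dosing. Quantitative HTS format.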
SMILES,Potency [1],Potency [2],Potency [3],Potency [4],Potency [5],Potency [6]
Fc1ccc(CN(C2=NCCN2)c2c(Cl)cccc2Cl)cc1,inactive,inactive,inactive,inactive,inactive,inactive
COc1ccccc1N1CCN(CCCCN2C(=O)c3ccccc3C2=O)CC1,inactive,inactive,inactive,inactive,inactive,–
NC(=O)CC[C@H](N)C(=O)O,inactive,inactive,inactive,inactive,inactive,–
CC(O)C(O)[C@H]1CNc2nc(N)[nH]c(=O)c2N1 (stereo not given in full),inactive,inactive,inactive,inactive,inactive,inactive
CNc1ncnc2c1ncn2[C@@H]1O[C@H](CO)C(O)[C@H]1O (stereo not given in full),inactive,inactive,inactive,inactive,inactive,–
C#CC(N)CCC(=O)O (stereo not given),inactive,inactive,inactive,inactive,inactive,inactive
O=C(Nc1ccc2[nH]ncc2c1)C1CCC1,inactive,inactive,12.8 µM (active),inactive,inactive,–
NC(N)=[N+]1CCc2ccccc2C1,inactive,inactive,inactive,inactive,inactive,–
[N-]=[N+]=Nc1ccc(C(=O)CSC[C@H](NC(=O)CC[C@H](N)C(=O)O)C(=O)NCC(=O)O)cc1,inactive,0.552 µM (active),inactive,inactive,inactive,inactive
NCCCCC(=O)O,inactive,inactive,inactive,inactive,inactive,inactive
O=c1onc2n1-c1cc(Br)ccc1OC2,inactive,inactive,inactive,inactive,inactive,inactive
Nc1ccc(N2C(=O)c3ccccc3C2=O)c(Cl)c1,inactive,inactive,inactive,inactive,inactive,inactive
Clc1nccc2c1ccc1ccccc12,inactive,inactive,inactive,inactive,inactive,inactive
Cc1nc(N=Nc2ccc(C(=O)O)cc2)c(COP(=O)(O)O)c(C=O)c1O,inactive,inactive,inactive,inactive,inactive,inactive
CCCCCCCCCC[Si](C)(C)CCC(=O)NC(Cc1ccc(C)cc1)c1ccccc1 (stereo not given),inactive,inactive,inactive,inactive,inactive,inactive
C[N+]1(CCCCC[N+]2(C)CCCC2)CCCC1,inactive,inactive,inactive,inactive,inactive,inactive
NC(Cc1cccc(-c2ccccc2CP(=O)(O)O)c1)C(=O)O (stereo not given),inactive,inactive,inactive,inactive,inactive,–
CN1C2CCCC1CC(NC(=O)c1nn(C)c3ccccc13)C2 (stereo not given),inactive,inactive,inactive,inactive,inactive,inactive
NC/C=C\C(=O)O,inactive,inactive,inactive,inactive,inactive,inactive
CC(C)C[C@H](NC(=O)C1OC1C(=O)O)C(=O)NCCCCN=C(N)N (stereo not given in full),inactive,inactive,inactive,inactive,inactive,inactive
CC1=C(C(=O)O)N2C(=O)[C@@H](NC(=O)C(N)c3ccccc3)[C@H]2SC1 (stereo not given in full),inactive,inactive,inactive,inactive,inactive,inactive

SMILES,Potency [1],Potency [2],Potency [3],Potency [4],Potency [5],Potency [6]
CN[C@H](CC(=O)O)C(=O)O,inactive,inactive,inactive,inactive,inactive,inactive
CC(C)[C@@H]1CC[C@@H](C)C[C@@H]1P(=O)(c1ccccc1)c1ccccc1,inactive,inactive,inactive,inactive,inactive,inactive
COc1ccc(-c2ccc(N)[n+](CCCC(=O)O)n2)cc1,inactive,inactive,inactive,inactive,inactive,inactive
CCOC(=O)[C@H](CCc1ccccc1)N[C@@H](C)C(=O)N1[C@H](C(=O)O)C[C@H]2CCCC[C@@H]21,inactive,inactive,inactive,inactive,inactive,inactive
Nc1nc2[nH]c(=O)cnc2c(=O)[nH]1,inactive,inactive,inactive,inactive,inactive,inactive
N[C@@H](CCC(=O)N[C@H](CSN=O)C(=O)NCC(=O)O)C(=O)O,inactive,inactive,inactive,inactive,inactive,inactive
S=C(S)OC1CC2CC1C1CCCC21 (stereo not given),inactive,inactive,inactive,inactive,inactive,inactive
Nc1nc(Cl)nc2c1ncn2[C@@H]1O[C@H](CO)C(O)[C@H]1O (stereo not given in full),inactive,inactive,inactive,inactive,inactive,1.23 µM (active)
COc1cc2c(CCNC(C)=O)c[nH]c2cc1Cl,inactive,inactive,inactive,inactive,inactive,inactive
Cc1cccc(C#Cc2ccccc2)n1,inactive,inactive,12.8 µM (active),inactive,inactive,9.44 µM (active)
O=C(O)[C@H]1NCCC[C@H]1C(=O)O,inactive,inactive,inactive,inactive,inactive,inactive
O=C(OCCN1CCOCC1)C1(c2ccccc2)CCCCC1,inactive,inactive,inactive,inactive,inactive,inactive
CCN(CC)CCNC(=O)c1ccc(NS(C)(=O)=O)cc1,inactive,inactive,inactive,inactive,inactive,inactive
N[C@@H](Cc1ccc(O)c(I)c1)C(=O)O,inactive,inactive,inactive,inactive,inactive,inactive
Nc1nc2c(ncn2[C@@H]2O[C@H](CO)[C@@H](O)[C@@H]2O)c(=O)[nH]1,inactive,inactive,inactive,inactive,inactive,inactive
NC(C(=O)N[C@@H]1C(=O)N2C(C(=O)O)=C(Cl)CS[C@H]12)c1ccccc1 (stereo not given in full),inactive,inactive,inactive,inactive,inactive,inactive
COc1ccc2c(c1)CCC1C2CC[C@@]2(C)C1CC[C@@H]2NCCCCCCN1C(=O)C=CC1=O (stereo not given in full),inactive,inactive,inactive,inactive,inactive,inactive
C[N+](C)(C)CCOP(=O)(O)OP(=O)([O-])OC[C@H]1O[C@@H](n2ccc(N)nc2=O)[C@H](O)C1O (stereo not given in full),inactive,inactive,inactive,inactive,inactive,inactive
NCC(O)(CS(=O)(=O)O)c1ccc(Cl)cc1 (stereo not given),inactive,inactive,inactive,inactive,inactive,inactive
O=C(O)C1CCCN(CCC=C(c2ccccc2)c2ccccc2)C1 (stereo not given),inactive,inactive,inactive,inactive,inactive,inactive
CCCCCCC(=O)OC1CC(C)(C)NC(C)(C)C1,inactive,inactive,inactive,inactive,inactive,inactive

SMILES,Potency [1],Potency [2],Potency [3],Potency [4],Potency [5],Potency [6]
Cc1nc2n(c(=O)c1CCN1CCC(c3noc4cc(F)ccc34)CC1)CCCC2O (stereo not given),inactive,inactive,inactive,inactive,inactive,inactive
Nc1ccc(-c2ccc3ccccc3n2)cc1,inactive,inactive,2.46 µM (active),inactive,inactive,1.96 µM (active)
Oc1ccc(Cn2cc[nH]c2=S)cc1,inactive,inactive,inactive,inactive,inactive,inactive
CCn1c(=O)[nH]c2cc(Cl)c(Cl)cc21,inactive,inactive,inactive,inactive,inactive,inactive
O=C(O)c1cc(=O)c2ccccc2[nH]1,inactive,inactive,inactive,inactive,inactive,inactive
Nc1ncnc2n[nH]c(Nc3ccc(F)cc3)c12,inactive,inactive,inactive,inactive,inactive,22.8 µM (active)
O=c1c(O)c(-c2cc(O)c(O)c(O)c2)oc2cc(O)cc(O)c12,inactive,inactive,inactive,inactive,inactive,inactive
CC(N)(Cc1ccc(O)cc1)C(=O)O (stereo not given),inactive,inactive,inactive,inactive,inactive,inactive
O=C(O)Cc1ccc(O)c(O)c1,inactive,inactive,inactive,inactive,inactive,inactive
C[C@@H](c1ncncc1F)[C@](O)(Cn1cncn1)c1ccc(F)cc1F,inactive,inactive,inactive,inactive,inactive,inactive
O=Nc1c(-c2c(O)[nH]c3cc(Br)ccc23)[nH]c2ccccc12,16.2 µM (active),inactive,1.68 µM (active),inactive,11.4 µM (active),1.14 µM (active)
NC1CONC1=O (stereo not given),inactive,inactive,inactive,inactive,inactive,inactive
NCCC1CCCC(CCN)N1 (stereo not given),inactive,inactive,inactive,inactive,inactive,inactive
O=C(O)C1=CCCNC1,inactive,inactive,inactive,inactive,inactive,inactive
Nc1ncnc2c1ncn2C1CCCC1,inactive,inactive,inactive,inactive,inactive,inactive
C[C@@H]1C(=O)NC2=Nc3cccc(Cl)c3CN21,inactive,inactive,inactive,inactive,inactive,inactive
O=C(O)/C(=C/c1c(C(=O)O)[nH]c2cc(Cl)cc(Cl)c12)c1ccccc1,inactive,inactive,inactive,inactive,inactive,inactive
O=C(O)C1=CCCN(CCON=C(c2ccccc2)c2ccccc2)C1,inactive,inactive,inactive,inactive,inactive,inactive
CC[C@H](C)C(=O)O[C@H]1CCC=C2C=C[C@H](C)[C@H](CC[C@@H]3C[C@@H](O)CC(=O)O3)[C@H]21,inactive,inactive,3.48 µM (active),inactive,inactive,inactive
